Each sequence was assayed against COL20A1 (assay: pooled miR-30 sensor sort-seq; sequence = guide strand). Conditions: shRNA.
Note: reference of the scale not given here.

Sequence	sensor-assay potency score (higher = more potent)
TTGAACTTGCTCTCTTCCCAGG	-1.19
TAGAGCCTGACCTTGGAGCGGC	-0.375
TAGGTCAGGGACTTCTTCCCGG	-0.568

The sequences below were run against COL23A1 in the same assay as above. Conditions: shRNA.

Sequence	sensor-assay potency score (higher = more potent)
TTTGCCTGCACAGCCCACCTAG	-1.12
TTCGCTAGTCCGTCCAACTTCT	-0.113
TCATAGTCGATCACCACTGTGT	0.319
TCTACCTTCATCTCCTTCCTGG	0.0937
TAGTCGATCACCACTGTGTCTC	-0.624
TAGTCCGTCCAACTTCTCCCGC	-1.02
TTGAGGGCATCCAAGATCCTGC	-1.13
TTCTCTCCACGCTCGCTCCGAT	-1.13
TTGCTTTGCCTGCACAGCCCAC	-1.59
TTGTCCTTGGTCTCCCCGGGGG	-1.12
TAGAGCTAGACCCTCGTGGGGG	-0.316
TTGCTGGGAACACTTGCTGGAG	-1.43

What follows are sequences tested against COL4A2 in the same assay as above. Conditions: shRNA.

Sequence	sensor-assay potency score (higher = more potent)
TAGTAGCAGACATCACCAGGGT	0.056
TTTGATAGCTTCGTCGCCTTCT	0.156
TCTATCTCCTTTTAGCCCGGGG	-0.278
TTCTCCTGGAGTACCCTTCGTT	-0.712
TCACATCTGTGTCACAATCTAT	-0.621
TGATTGTTCTGGAATCTCCTTT	0.225
TTTGTAGTCGTTACACAGGAGG	-1.03
TGTCACAATCTATTTGTCCTGG	0.235
TTAAATCTCAGGGACAACGTGG	-0.373
TCACACACAGAACAGCGGCTGA	-0.772
TTGGTCTCCTTTCTGTCCTGGG	-0.772
TATCCGATCCACAAACTCCGCC	-0.539
TTTCTCTCCTTTAATGTCTTTC	-0.595
TTGCATTCGATGAATGGTGTGG	0.0414
TTTAATGTCTTTCATTCCTGGC	-0.64
TAAATTTATAGTGTCCCCGATG	-0.984
TTTACGTCCCTGCAGTCCCGGG	-1.37
TACAGGAAGGGCATGGTGCTGA	-0.213
TAGGGCTTGATCTCGTCCTCGG	-0.228
TTGGTTGTGATTGTTCTGGAAT	-0.89
ATCTGTGTCACAATCTATTTGT	-0.377
TACATCTGCATTCCCCAGCGTC	-0.779
TAGTAGTGGCAGGTGCCGCGGC	-0.784
TAGGACTTGTCGTTCCGGCTGG	0.103

From the OligoGym collection
